Results reported in PubChem BioAssay (Tox21).
Inconclusive results are not listed. Active and inactive are the calls of the source. Calls follow the shape of the full dose curve.

How the values were obtained:
[1] = target: Acetylcholinesterase (Homo sapiens) (UniProt P22303); test: Acetylcholinesterase (AChE) small molecule antagonists: colormetric cell-based qHTS assay (AID 1347395); also: nearly all actives have a fitted effect of over 30% in size
Method in brief: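 In this cell-based qHTS, attached SH-SY5Y cells were treated with test chemicals for 30 min, after which acetylthiocholine hydrolysis was followed by DTNB colour development over 90 min at 37 C.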

[2] = target: Acetylcholinesterase (Homo sapiens) (UniProt P22303); test: Acetylcholinesterase (AChE) small molecule antagonists: enzyme-based qHTS assay (AID 1347397); settings: Potency: AChE enzyme activity inhibition; outcome: AChE enzyme activity inhibition; also: nearly all actives have a fitted effect of over 55% in size
Method in brief: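 Recombinant human AChE, dispensed at 50 mU/mL, was preincubated with Tox21 10K compounds or DMSO vehicle for 30 min at room temperature. DTNB plus acetylthiocholine was then added, and thiocholine was measured colorimetrically after a further 10 min.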

[3] = target: Acetylcholinesterase (Homo sapiens) (UniProt P22303); test: Acetylcholinesterase (AChE) small molecule antagonists: fluorescence cell-based qHTS assay (AID 1347398); settings: Potency: AChE activity; outcome: AChE activity; also: nearly all actives have a fitted effect of over 50% in size
Method in brief: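 Human SH-SY5Y cells were plated overnight at 37 C, exposed to compound for 30 min at 37 C, 5% CO2, then given acetylthiocholine plus Thiolite Green for 40 min at room temperature; thiocholine fluorescence (Ex/Em 490/520 nm) reports endogenous AChE activity.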

[4] = target: Acetylcholinesterase (Homo sapiens) (UniProt P22303); test: Acetylcholinesterase (AChE) small molecule antagonists: enzyme-based qHTS assay with human liver microsomes (AID 1347399); settings: Potency: qHTS inhibition; outcome: qHTS inhibition; also: nearly all actives have a fitted effect of over 60% in size
Method in brief: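 Recombinant human AChE (50 mU/mL in the enzyme mix) and human liver microsomes (0.25 mg/mL final) were preincubated with compound and NADPH (0.25 mg/mL final) for 30 min at 37 C. Acetylthiocholine/DTNB was then added; thiocholine was read colorimetrically after 10 min at room temperature.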
% is scaled to controls: 0 for no effect and ±100 for the full control effect.

Chain of Acetylcholinesterase (Homo sapiens) (P22303 whole entry, looked up): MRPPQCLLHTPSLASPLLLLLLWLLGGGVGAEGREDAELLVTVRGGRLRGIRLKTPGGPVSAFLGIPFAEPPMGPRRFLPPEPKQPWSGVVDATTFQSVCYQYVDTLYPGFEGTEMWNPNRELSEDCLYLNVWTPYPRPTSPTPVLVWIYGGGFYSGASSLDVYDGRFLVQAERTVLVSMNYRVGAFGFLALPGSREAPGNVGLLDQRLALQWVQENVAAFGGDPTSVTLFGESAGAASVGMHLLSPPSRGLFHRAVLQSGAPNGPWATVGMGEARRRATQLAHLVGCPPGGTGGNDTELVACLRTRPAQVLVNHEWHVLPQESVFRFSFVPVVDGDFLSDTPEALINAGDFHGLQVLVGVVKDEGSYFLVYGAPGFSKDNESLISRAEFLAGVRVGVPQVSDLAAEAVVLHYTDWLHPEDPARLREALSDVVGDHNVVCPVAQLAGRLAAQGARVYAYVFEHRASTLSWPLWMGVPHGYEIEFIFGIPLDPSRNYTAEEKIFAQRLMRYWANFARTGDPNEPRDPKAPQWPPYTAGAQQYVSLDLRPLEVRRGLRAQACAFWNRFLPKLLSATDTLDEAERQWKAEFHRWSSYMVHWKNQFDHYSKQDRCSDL

CC1CN(c2cc3c(cc2F)c(=O)c(C(=O)O)cn3-c2ccc(F)cc2F)CCN1 (stereo not given)
inactive: activity, negative = inhibition [1] 1.81% [at 10.5 µM] | activity change, negative = inhibition [2] 0.0761% [at 10.5 µM] | activity change, negative = inhibition [3] 3.28% [at 10.5 µM] | activity change, negative = inhibition [4] 5% [at 10.5 µM]

Cc1ccc(Cl)c(OCC(O)CNC(C)(C)C)c1 (stereo not given)
inactive: Potency [1] | Potency [2] | Potency [3] | Potency [4]

O=[N+]([O-])c1ccc2[nH]ncc2c1
inactive: Potency [1] | Potency [2] | Potency [3] | Potency [4]

CCOC(=O)CC(=O)c1cc(F)c(Cl)nc1Cl
inactive: Potency [1] | Potency [2] | Potency [3] | Potency [4]

Clc1ccc2nsnc2c1NC1=NCCN1
inactive: Potency [1] | Potency [2] | Potency [3] | Potency [4]

c1ccc(CN(CC2=NCCN2)c2ccccc2)cc1
inactive: Potency [1] | Potency [2] | Potency [3] | Potency [4]

C=CC(=O)OCCCl
inactive: Potency [1] | Potency [2] | Potency [3] | Potency [4]

CC(C)(O)c1ccccc1CC[C@@H](SCC1(CC(=O)O)CC1)c1cccc(/C=C/c2ccc3ccc(Cl)cc3n2)c1
inactive: Potency [1] | Potency [2] | Potency [3] | Potency [4]

CC12CCC(C(=O)C1=O)C2(C)C (stereo not given)
inactive: Potency [1] | Potency [2] | Potency [3] | Potency [4]

OC[C@H]1O[C@@H](O[C@@H]2[C@@H](CO)O[C@](O)(CO)[C@H]2O)[C@H](O)[C@@H](O)[C@H]1O
inactive: Potency [1] | Potency [2] | Potency [3] | Potency [4]

NC(=S)N/N=C/c1cccnc1
inactive: Potency [1] | Potency [2] | Potency [3] | Potency [4]

CCC(C)NC(N)=O (stereo not given)
inactive: Potency [1] | Potency [2] | Potency [3] | Potency [4]

COc1ccc(NS(=O)(=O)c2ccc(N)cc2)nn1
inactive: Potency [1] | Potency [2] | Potency [3] | Potency [4]

O=C1OC(=O)C2C3C=CC(C3)C12 (stereo not given)
inactive: Potency [1] | Potency [2] | Potency [3] | Potency [4]

COC(=O)CCSCCC(=O)OC
inactive: Potency [1] | Potency [2] | Potency [3] | Potency [4]

CC(=O)N[C@@H](CCC(=O)O)C(=O)O
inactive: Potency [1] | Potency [2] | Potency [3] | Potency [4]

S=c1[nH][nH]c(=S)s1
inactive: Potency [1] | Potency [2] | Potency [3] | Potency [4]

CC(=O)C1CCCCC1=O (stereo not given)
inactive: Potency [1] | Potency [2] | Potency [3] | Potency [4]

C=CCn1c(=O)n(CC=C)c(=O)n(CC=C)c1=O
inactive: Potency [1] | Potency [2] | Potency [3] | Potency [4]

CCCCCCCCN(C)CCCCCCCC
inactive: Potency [1] | Potency [2] | Potency [3] | Potency [4]

Oc1ccc(Nc2ccccc2)cc1
inactive: Potency [1] | Potency [2] | Potency [3] | Potency [4]

COc1ccc(/C=C/c2cc(OC)cc(=O)o2)cc1
inactive: Potency [1] | Potency [2] | Potency [3] | Potency [4]

CCCCOC(=O)CCCCCCCC(=O)OCCCC
inactive: Potency [1] | Potency [2] | Potency [3] | Potency [4]

CCC(O)C(C)(C)C (stereo not given)
inactive: Potency [1] | Potency [2] | Potency [3] | Potency [4]

CC(O)CN(CCCN(C)C)CCCN(C)C (stereo not given)
inactive: Potency [1] | Potency [2] | Potency [3] | Potency [4]

Sc1nc2ccccc2s1
inactive: Potency [1] | Potency [2] | Potency [3] | Potency [4]

Cc1cnc(C)c(C)n1
inactive: Potency [1] | Potency [2] | Potency [3] | Potency [4]

N#Cc1cscn1
inactive: Potency [1] | Potency [2] | Potency [3] | Potency [4]

CC(C)Nc1ccc(NC(C)C)c2c1C(=O)c1ccccc1C2=O
inactive: Potency [1] | Potency [2] | Potency [3] | Potency [4]

Nc1ccccc1S(=O)(=O)c1ccccc1
inactive: Potency [1] | Potency [2] | Potency [3] | Potency [4]

CNC(=O)C(c1ccccc1)c1ccccc1
inactive: Potency [1] | Potency [2] | Potency [3] | Potency [4]

Cc1ccccc1S
inactive: Potency [1] | Potency [2] | Potency [3] | Potency [4]

Nc1ncnc2c1ncn2Cc1c(F)cccc1Cl
inactive: Potency [1] | Potency [2] | Potency [3] | Potency [4]

CCCCc1ccc(N)cc1
inactive: Potency [1] | Potency [2] | Potency [3] | Potency [4]

CCCCCCCCCCCCCCCCCCCl
inactive: activity, negative = inhibition [1] -3.15% [at 10.5 µM] | activity change, negative = inhibition [2] -0.128% [at 10.5 µM] | activity change, negative = inhibition [3] 5.41% [at 10.5 µM] | activity change, negative = inhibition [4] 0.243% [at 10.5 µM]

O=C(O)C(=O)Cc1c[nH]c2ccccc12
inactive: Potency [1] | Potency [2] | Potency [3] | Potency [4]

CC(C)(C)c1ccc(OC(=O)c2ccccc2O)cc1
inactive: Potency [1] | Potency [2] | Potency [3] | Potency [4]

CCCCCCCCCCOCC(O)CN (stereo not given)
inactive: Potency [1] | Potency [2] | Potency [3] | Potency [4]

C/C(=C\C(C)CC(C)CC(C)C)C1CC(=O)OC1=O (stereo not given)
inactive: Potency [1] | Potency [2] | Potency [3] | Potency [4]

CCOCC(C)O (stereo not given)
inactive: Potency [1] | Potency [2] | Potency [3] | Potency [4]
